Screens: PubChem, several laboratories
Compounds with a hit are over-represented: about 2.7% of the library has one in this group of screens.
ATG4B inhibitor: blocks human ATG4B protease cleavage of LC3 substrate. Q9Y4P1. ATG4B cleavage of LC3-PLA2, NBD-HPC fluorescence, 1 h. inhibition, % at 8.33 µM. actives 0.51% (n = 340,000). AID 504462; in the data active = inhibition above about 40%
SKN-1 inh: C. elegans SKN-1 inhibition; actives 0.49% (n = 360,000); C. elegans VP596 Pgst-4::GFP/RFP ratio, acrylamide-induced, 24 h; inhibition, % at 21.8 µM;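 active = interference check ratio from 0.5 to 1.5 plus GFP to RFP signal ratio inhibition reaching or exceeding a fixed threshold, cut at about 30% in these data, passing the limit was not always enough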
MPTP inh: blocks calcium-induced mitochondrial swelling; inhibition, % at 10 µM; actives 1.4% (n = 360,000); AID 602449; isolated mouse mitochondria, Ca2+ swelling absorbance, 30 min;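 active = inhibition of 50% or more, scaled per plate between neutral and stimulator controls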;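 note: 0% = DMSO wells given calcium and 100% = 1 mM EGTA wells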
CFTR F508del cor: correctors of CFTR F508del function in bronchial epithelial cells. actives 0.36% (n = 350,000). CFBE cells, YFP halide quenching; stimulated with forskolin plus potentiator P3; % fluorescence drop versus neutral controls. activity (quench increase), % at 7.58 µM. AID 720511;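 active = mean added fluorescence quench of at least 8% versus neutral control, with both replicates also reaching 8%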;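 note: cells transiently co-express mutant CFTR-F508del with the halide-sensitive YFP; corrector assay measuring rescue of mutant channel to the surface after 24 h compound exposure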
CendR NRP1 mod: alters CendR peptide binding to human NRP-1. O14786. FAM-RPARPAR peptide binding to NRP-1, fluorescence polarization. inhibition, % at 25 µM. actives 0.85% (n = 360,000). AID 602438;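 active = inhibition or corrected inhibition above about 18%, plus a signal ratio from 0.5 to 1.5, limit read from the data, passing the limit was not always enough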
Target sequence (O14786 whole entry, looked up): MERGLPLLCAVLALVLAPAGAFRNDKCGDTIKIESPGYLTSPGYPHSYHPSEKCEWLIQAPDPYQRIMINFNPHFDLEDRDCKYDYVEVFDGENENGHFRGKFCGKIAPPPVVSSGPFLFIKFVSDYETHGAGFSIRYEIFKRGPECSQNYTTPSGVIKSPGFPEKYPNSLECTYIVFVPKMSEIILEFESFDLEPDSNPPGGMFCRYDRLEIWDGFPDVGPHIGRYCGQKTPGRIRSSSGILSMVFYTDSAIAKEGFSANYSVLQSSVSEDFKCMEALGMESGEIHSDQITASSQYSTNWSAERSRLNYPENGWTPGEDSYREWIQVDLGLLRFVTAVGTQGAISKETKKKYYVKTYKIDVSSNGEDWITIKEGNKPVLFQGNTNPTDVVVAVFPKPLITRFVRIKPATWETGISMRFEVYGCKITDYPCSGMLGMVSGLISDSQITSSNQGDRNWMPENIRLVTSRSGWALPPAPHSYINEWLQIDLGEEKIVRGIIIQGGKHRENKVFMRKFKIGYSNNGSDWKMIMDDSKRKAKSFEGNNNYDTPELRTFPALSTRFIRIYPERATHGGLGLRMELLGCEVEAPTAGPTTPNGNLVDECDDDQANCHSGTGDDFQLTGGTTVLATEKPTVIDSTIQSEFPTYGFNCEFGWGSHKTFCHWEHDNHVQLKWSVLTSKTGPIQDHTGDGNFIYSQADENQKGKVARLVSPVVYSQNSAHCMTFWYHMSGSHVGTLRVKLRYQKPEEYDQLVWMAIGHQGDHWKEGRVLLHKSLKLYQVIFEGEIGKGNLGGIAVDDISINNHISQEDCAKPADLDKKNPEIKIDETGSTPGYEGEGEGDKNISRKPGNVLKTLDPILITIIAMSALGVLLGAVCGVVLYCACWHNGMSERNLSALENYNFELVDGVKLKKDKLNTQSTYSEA
An asterisk follows results filed as active; · = no result given.

SMILES	ATG4B inhibitor	SKN-1 inh	MPTP inh	CFTR F508del cor	CendR NRP1 mod
CCN1CCN(CC2CC3C=CC2C3)CC1 (stereo not drawn)	-4.3	-6.9	1.0	·	31.2*
CCN(c1cccc(C)c1)S(=O)(=O)c1ccc(-n2cccn2)cc1	5.8	6.0	0.3	-1.2	22.4*
Cc1noc(C)c1NC(=O)Nc1ccc2c(c1)CC(=O)N([C@@H](C)CO)C[C@@H](C)[C@@H](CN(C)S(C)(=O)=O)O2	·	·	·	-0.7	·
COc1ccc(-c2cn3c(C)c(C(=O)Nc4ccncc4)sc3n2)cc1	-23.5	8.8	1.2	-1.5	-12.3
CN(C)c1ccc(C(=O)OCC(=O)Nc2ccc(S(N)(=O)=O)cc2)cc1	3.3	17.5	0.2	·	39.4*
O=C(N/N=C1\CC2CC=CC12)c1ccc(Br)cc1 (stereo not drawn)	-14.8	4.7	-1.6	0.4	-11.7
O=C(C[C@H]1CC[C@@H]2[C@H](COC[C@H](O)CN2CCc2ccccc2)O1)NCc1ccc(Oc2ccccc2)cc1	·	·	·	-1.0	·
O=C(C[C@H]1CC[C@H](NC(=O)c2cccnc2)[C@@H](CO)O1)NCCN1CCCCC1	·	·	·	-7.2	·
COc1ccc(-n2nnnc2C(CCc2ccccc2)N2CCN(C/C=C/c3ccccc3)CC2)cc1 (stereo not drawn)	·	-8.3	2.6	-4.4	24.0*
CC(C)(C)OC(=O)NCC12C=CC(O1)C1C(=O)N(Cc3ccccc3)C(=O)C12 (stereo not drawn)	-8.4	37.0*	2.9	·	9.0
CO[C@@H]1CN(C)C(=O)c2cc(NC(=O)Nc3ccccc3)ccc2OC[C@H](C)N(C(C)=O)C[C@H]1C	·	·	·	1.6	·
Cc1ccccc1-c1nc(-c2cccnc2)no1	-8.8	17.5	1.6	·	-9.6
COc1ccc(CC(=O)Nc2ccc(-c3nc4cc(C)ccc4o3)c(O)c2)cc1OC	-5.6	35.2*	1.1	·	4.8
COc1ccc(Oc2cccc(Cl)c2CNC(=O)c2ccccc2C(=O)O)cc1	-2.5	-7.4	3.5	·	18.8
CN(C)C(CNC(=O)c1cccc(S(=O)(=O)N2CCN(c3ccc(F)cc3)CC2)c1)c1ccccc1 (stereo not drawn)	7.4	46.2*	4.1	0.3	1.1
C[C@H](CO)N1C[C@H](C)[C@@H](CN(C)C(=O)Nc2cccc3ccccc23)Oc2c(NC(=O)C3CCOCC3)cccc2C1=O	·	·	·	-0.1	·
COc1ccccc1/C=C/CN1CCSCC1	-3.6	-11.5	0.7	-1.0	30.4*
O=c1c2ccccc2nc(/C=C/c2ccccc2)n1CCCO	0.9	4.1	-0.6	-4.3	13.2
COc1ccc(OCCOc2ccc(N(C)S(=O)(=O)c3ccccc3)cc2)cc1	-7.2	-9.3	1.0	-1.6	12.8
O=C(Nc1cc2c(cc1C(=O)O)OCCCO2)c1ccc(C(F)(F)F)cc1	9.7	-5.3	0.4	4.3	-11.4
COc1cccc(N2[C@@H](CC(C)=O)c3ccccc3S2(=O)=O)c1	1.4	-7.1	0.1	2.8	22.1*
CO[C@H]1CN(C)C(=O)c2ccc(NC(=O)C3CCC3)cc2OC[C@H](C)N(C)C[C@H]1C	·	·	·	-2.5	·
C=C1CCN(C(CC(C)C)C(=O)OC)S(=O)(=O)c2ccccc21 (stereo not drawn)	1.4	8.9	-0.5	-2.0	7.4
O=C(NCc1nc2ccccc2[nH]1)C1=C[C@H](C2CCCCC2)C[C@H](OCc2ccc(CO)cc2)O1	-10.0	38.7*	13.2	-4.1	9.7
COc1ccc(CNC(=O)c2ccccc2[N+](=O)[O-])cc1	-4.7	8.8	-4.7	0.8	26.2*
SMILES	ATG4B inhibitor	SKN-1 inh	MPTP inh	CFTR F508del cor	CendR NRP1 mod
O=c1[nH][nH]c2cc(=O)n(-c3cccc(C(F)(F)F)c3)nc12	10.5	8.3	1.0	-1.0	25.8*
CCCC(=O)Nc1ccc2c(c1)OC[C@H](C)N(CCC)C[C@@H](C)[C@H](OC)CN(C)C2=O	·	·	·	2.3	·
S=c1[nH]nc(-c2cccc(Cl)c2)n1/N=C/c1ccc(-c2ccccc2Br)o1	1.3	7.3	7.1	-8.7	-9.8
Cc1cc(OCC(=O)NCCCn2ccnc2)c2c(C)cc(=O)oc2c1	0.9	-2.3	-2.4	-1.1	20.1*
C=C[C@]12CC[C@H](OC(C)=O)CC1=CCC1C2CC[C@@]2(C)C1CCC21OCCO1 (stereo partly drawn)	-6.4	6.2	-0.2	2.5	22.2*
C/C(=N\N=c1/sc2ccccc2n1C)c1ccccn1	-16.1	36.4*	0.5	2.6	26.5*
C[C@@H]1CN([C@H](C)CO)C(=O)c2cc(C3=CCCC3)cnc2O[C@H]1CN(C)C(=O)Nc1ccc(C(F)(F)F)cc1	·	·	·	1.9	·
Cc1ccc(SCC(=O)OCC(=O)N(CCC#N)c2ccccc2)cc1	3.1	-1.8	-0.8	2.1	31.3*
CN(CC(=O)Nc1ccc(F)cc1)C(=O)c1ccc(OCc2cn3ccccc3n2)cc1	-4.6	-6.4	-1.2	-0.2	27.0*
CCN1C(=O)N(CC)C(O)(c2ccccc2)C1(O)c1ccccc1 (stereo not drawn)	-3.1	-17.8	0.0	·	30.1*
C[C@@H]1CN([C@@H](C)CO)C(=O)c2cc(/C=C/c3ccccc3)cnc2O[C@@H]1CN(C)C(=O)c1ccncc1	·	·	·	1.0	·
C[C@@H]1CN([C@@H](C)CO)C(=O)c2cc(NC(=O)NC3CCCCC3)ccc2O[C@@H](C)CCCCO[C@H]1CN(C)C(=O)CCCN(C)C	·	·	·	2.8	·
O=C1NC(Cc2ccc(O)cc2)c2nc3ccc(Br)cc3c(=O)n2-c2cc3ccccc3cc21 (stereo not drawn)	·	15.6	0.5	8.2*	9.0
COC/C=C/C1=CC2=CC(=O)C(C)(OC(=O)c3cnc4ccccc4n3)C(=O)C2=CN1C(CO)CO (stereo not drawn)	-11.8	3.0	0.2	-1.7	37.1*
CCc1nnc(NC(=O)CSc2nnc(CCc3nc4ccccc4[nH]3)n2C)s1	-7.3	3.0	-0.1	·	19.0*
Clc1ccc(Cn2nnc(-c3ccccc3)n2)cc1	-5.1	53.6*	3.9	·	-0.4
O=C(NCCCN1CCCCCC1)C1CC(=O)N(CCc2ccccc2)C1 (stereo not drawn)	-13.4	1.5	-1.1	·	22.7*
O=C(Nc1ccc2c(c1)OCCO2)N1CCN(c2ccc(F)cc2)CC1	0.0	8.8	0.6	·	-3.3
CSc1nnc(-c2cc(Br)ccc2N=Cc2c(C)[nH]n(-c3ccccc3)c2=O)c(=O)[nH]1	1.1	8.0	1.3	1.0	18.3*
COCCNC(=O)c1ccc(-c2cn[nH]c2)c2ccoc12	·	9.1	0.7	1.9	-1.3
O=C(/C=C/Nc1ccccc1)c1ccccc1	-2.9	35.6*	0.6	·	6.0
